Holding throughout (assay): PBM binding z-score (relative to random genomic background probes); higher = stronger binding; sequences stand for … in GC…GCGATTGACAGCGTAGAATGAAGG
The subject of experiment [1] is RARb homodimer (NR concentration 270 nM). A digest of the protocol: (§1)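 The probes on custom Agilent 4×180K protein-binding microarrays were double-stranded, with 34-nt variable regions bearing direct-repeat seeds, single-nucleotide variants, half-site ablations and random human genomic background sequences. Incubation lasted 1 h with ligand-free nuclear receptor dimers in PBS pH 7.4, 2% milk, 0.02% Triton X-100, 1 mM DTT, 0.2 mg/mL BSA and 0.4 mg/ml salmon testes DNA. Antibodies against each partner (one per run) detected bound dimers, and fluorescence scans were regression-normalized. Binding z-scores take the random background probes as reference.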

In experiment [2] the test system is RARg:RXRa (NR concentration 270 nM, RXRa partner concentration 90 nM). A digest of the protocol:
as §1

The test system of experiment [3] is RARg homodimer (NR concentration 270 nM). The essentials: as §1
The subject of experiment [4] is RXRa DBDmut IVT, anti-RXR (DBD mutation: RXRa K156A/R161A, NR concentration 90 nM). A digest of the protocol:
as §1

Experiment [5] concerns RXRa homodimer (NR concentration 180 nM). A digest of the protocol:
as §1

Experiment [6] deals with THRa:RXRa (NR concentration 90 nM, RXRa partner concentration 90 nM). A digest of the protocol: as §1
The test system of experiment [7] is THRa homodimer (NR concentration 90 nM). The essentials: as §1
Experiment [8] concerns VDR homodimer (NR concentration 270 nM). The essentials: as §1

With TTACCAAGGTGAGCTGCGGTCGTTGATCCAACTC, the PBM binding z-score in experiment [1] was 0.677; in experiment [2] it was 0.0521; in experiment [3], 0.0746; in experiment [4] it was -0.731; in experiment [5], 0.198; in experiment [6], 2.28. Besides, the values for the PBM binding z-score in experiment [7] and in experiment [8] were 0.255 and -0.523, respectively.
With CAAGCTAGGTCACGAAAGGTCAAAGTCGAATGAC, the PBM binding z-score stood at 5.98 in experiment [1]; 8.18 in experiment [2]; 8.58 in experiment [3]; 2.43 in experiment [4]; 8.62 in experiment [5]; 5.11 in experiment [6]. The PBM binding z-score in experiment [7] is 2.29; in experiment [8] it was 3.61.
Take CCGACTGGGGCATAAGGTTACCATCAGCCAGCCC: the PBM binding z-score in experiment [1] was 1.72; in experiment [2], 1.41; in experiment [3] it was 1; in experiment [4] it was -0.242; in experiment [5] it was 1.03; in experiment [6], 1.98. For the same sequence, the results for the PBM binding z-score in experiment [7] and in experiment [8] were 1.33 and -0.0619, respectively.
As to CAAACTAGGTCAAGGTCAATGTCGGTTTGTGCCA, the PBM binding z-score in experiment [1] was 5.09; in experiment [2], 5.85; in experiment [3], 6.81; in experiment [4], 2.94; in experiment [5] it was 5.18; in experiment [6], 4.41. Besides, the figures for the PBM binding z-score in experiment [7] and in experiment [8] were 3.82 and 4.11, respectively.
In the case of ATCTCTAGGTAAAGATAGTTCAGTCAATGCAAAT, the PBM binding z-score was determined as 0.999 in experiment [1]; 0.494 in experiment [2]; 0.808 in experiment [3]; 0.26 in experiment [4]; 0.151 in experiment [5]; 0.889 in experiment [6]. The values for the PBM binding z-score in experiment [7] and in experiment [8] were -0.0396 and 0.66, respectively.
In the case of CCTATTAGTGGACCATAAGGGCAACCGAAGCTCG, the PBM binding z-score worked out at 1.53 in experiment [1]; 0.433 in experiment [2]; 0.657 in experiment [3]; 0.115 in experiment [4]; 0.31 in experiment [5]; 1.38 in experiment [6]. Also, the PBM binding z-score was found to be 0.862 in experiment [7] and 0.415 in experiment [8].
Take ATCTCTAGGTAGGACTCAGTTCAGTGAAGAACGC: the PBM binding z-score in experiment [1] was found to be 0.778; in experiment [2], 0.159; in experiment [3], 0.0916; in experiment [4], 0.747; in experiment [5], 0.071; in experiment [6], 0.569. Further, the PBM binding z-score was found to be 0.909 in experiment [7] and 1.66 in experiment [8].
